From PubChem BioAssay (NCATS)
Inconclusive results are not listed. Entries that show only a call come without a potency. Calls of active or inactive are those of the source. Calls come from the whole dose curve; as a rule, active = well fitted inhibition curve with a large enough effect; inconclusive = small, poorly fitted or top-dose-only effect; inactive = no such curve, though single readings can be large or run the other way.
Potency is the fitted concentration of half-maximal effect.

These compounds were tested against Retinaldehyde dehydrogenase 3 (Homo sapiens) (UniProt P47895) (assay: qHTS for Inhibitors of the Aldehyde Dehydrogenase Family (ALDH1A3) Confirmatory screens (AID 2061311; note: nearly all actives have a fitted effect of over 60% in size)). Settings: ALDH inhibition qHTS; series mostly up to 46 µM.
O=C(Nc1ccccc1Cl)c1nc2cccnc2n(Cc2ccccc2)c1=O was tested, and the Potency was “inactive”.
In the case of CN(Cc1ccc(-c2ccccc2)cc1)CC1CCCCC1, the Potency is reported as 35.5 µM (active).
O=C(O)c1cc(Br)c(O)c2ncccc12 was tested, and the Potency was “inactive”.
For COc1ccccc1-c1cc2c(nc1OC)nc(CC1CC1)n2C, the Potency was “inactive”.
With Cc1ccc(N[S+](=O)([O-])c2cc3c(cc2N[C@@H](C)CO)NC(=O)CC3)cc1N[C@@H](C)CO the Potency was 14.2 µM (active).
For Cn1ncc2c(C(=O)NCC(F)(F)F)cc(-c3ccccc3F)nc21, the Potency was “inactive”.
For CCc1nn2c(=O)c(S(=O)(=O)Nc3ccc(C)cc3C)c(C)nc2s1, the Potency was “inactive”.
CCc1nn2c(=O)c(S(=O)(=O)Nc3ccc(Cl)cc3)c(C)nc2s1 was tested, and the Potency was “inactive”.
With Cc1cc2ncc(C(=O)NCCc3ccccc3F)cn2n1 the Potency was “inactive”.
For O=c1c2cnn(-c3ccc(Cl)cc3)c2ncn1Cc1cccc(C(F)(F)F)c1, the Potency was “inactive”.
CC(=O)Nc1ccc(CN2CCCC(N3CCN(c4ccccc4)CC3)C2)cc1 (centres undefined) was tested, and the Potency was “inactive”.
In the case of Cn1ccc(Nc2ccc3nnc(-c4ccccn4)n3n2)n1, the Potency is reported as “inactive”.
In the case of Cn1c(Oc2cccc(Cl)c2)nc2c1c(=O)n(Cc1ccccc1Cl)c(=O)n2C, the Potency is reported as 31.6 µM (active).
For COc1ccc(C)cc1NC(=O)N1CCC(OC2CCN(Cc3ccccc3)CC2)CC1, the Potency was “inactive”.
In the case of Cc1ccc(Oc2nc3c(c(=O)n(Cc4ccccc4Cl)c(=O)n3C)n2C)cc1C, the Potency is reported as “inactive”.
With O=S(=O)(c1ccccc1)c1nnn2c1nc(NC1CCCC1)c1ccccc12 the Potency was “inactive”.
CCOC(=O)c1noc2ncnc(Nc3ccc(C)c(F)c3)c12 was tested, and the Potency was “inactive”.
With CNCc1ccc(N2CCCC2)cc1 the Potency was “inactive”.
O=C(CSc1nc2ncccc2[nH]1)Nc1cc(F)ccc1F was tested, and the Potency was “inactive”.
CCOc1ccc(S(=O)(=O)NCc2nc3cccnc3n2Cc2ccccc2OC)cc1 was tested, and the Potency was 15.8 µM (active).
With CN(C(=O)c1cnc2n[nH]c(-c3ccccc3)c2n1)c1ccccc1 the Potency was “inactive”.
In the case of COc1cccc(CNc2ccc(S(=O)(=O)Nc3ccc(N4CCNCC4)nc3)cc2)c1O, the Potency is reported as 15.9 µM (active).
COc1cccc(CCC(=O)NCc2nnc3c(-c4nc(C)no4)cccn23)c1 was tested, and the Potency was “inactive”.

Each compound was assayed against Retinal dehydrogenase 2 (Homo sapiens) (UniProt O94788) (assay: qHTS for Inhibitors of the Aldehyde Dehydrogenase Family (ALDH1A2) Confirmation screens (AID 2061314; note: nearly all actives have a fitted effect of over 65% in size)). Settings: ALDH1A2 enzyme inhibition qHTS confirmation; series mostly up to 45.9 µM.
CCC(=O)NC(C)c1cc(Cl)c2ccccc2c1O (centres undefined) was tested, and the Potency was 1.01 µM (active).
With Oc1cc(-c2cccnc2)cc2cccnc12 the Potency was “inactive”.
O=C(O)c1cc(Br)c(O)c2ncccc12 was tested, and the Potency was 0.449 µM (active).
For Cc1ccc(N[S+](=O)([O-])c2cc3c(cc2N[C@@H](C)CO)NC(=O)CC3)cc1N[C@@H](C)CO, the Potency was 2.83 µM (active).
In the case of CCc1nn2c(=O)c(S(=O)(=O)Nc3ccc(C)cc3C)c(C)nc2s1, the Potency is reported as “inactive”.
COc1cccc(CNc2ccc(S(=O)(=O)Nc3ccc(N4CCNCC4)nc3)cc2)c1O was tested, and the Potency was 22.5 µM (active).
